HCMV antiviral: blocks human cytomegalovirus replication; HFF cells, HCMV-luciferase reporter, 72 h; hits give low values; activity change, negative = inhibition, % at 57.5 µM; AID 1259415; actives 4.5% (n = 410,000); in the data active = activity change below about -60%; inconclusive = no clear call, values can overlap the other calls; inactive = above about -39%; note: % is set by controls: 0 for no effect and ±100 for the full control effect
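Cell-based, HFFs, 1000 cells/well, 16 h 37C; cpds in DMSO + HCMV-luc, MOI 1 PFU/cell; 72 h 37C; OneGlo luminescence after 5 min RT; norm. to buffer vs Salinomycin 10uM.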
Shiga toxin inh: Shiga toxin inhibition; Vero cells, Shiga toxin protein synthesis inhibition reporter; inhibition, % at 38.7 µM; actives 9.2% (n = 290,000); in the data active = inhibition mostly above about 28%, no sharp cut-off; inactive = mostly below about 43%; note: 0% is about no effect
CHX counter: counter-screen for Shiga toxin inhibitors: cycloheximide protein synthesis inhibition; cell reporter, cycloheximide protein synthesis inhibition counterscreen; max response, %; actives 12% (n = 300,000); in the data active = max response mostly above about 13%, no sharp cut-off; inactive = mostly below about 14%; note: read at 38.3 µM for the half of the compounds with a filed dose; 0% is about no effect
Pf growth 48h: inhibits P. falciparum growth in the first generation, 48 h; P. falciparum luciferase growth in erythrocytes, 48 h; Potency, µM (doses to about 28.7 µM), for the others: at the top dose activity change, negative = inhibition, most hits filed as inhibitors; actives 5.9% (n = 310,000); AID 504832; note: potency is the fitted concentration of half-maximal effect; % is set by controls: 0 for no effect and ±100 for the full control effect
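Compounds are pin-transferred into medium, infected erythrocytes (2% hematocrit, 0.1% parasitemia final) are added, and plates sit one parasite generation at 37 C in 5% CO2. Detection reagent is then added and luminescence measured.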
Pf growth 96h: inhibits malaria parasite growth, 96 h | Potency, µM (top dose mostly 28.7 µM), for the others: top-dose activity change, negative = inhibition, most hits filed as inhibitors | P. falciparum luciferase reporter growth, 96 h | actives 6.9% (n = 320,000); note: potency is the fitted concentration of half-maximal effect; % is set by controls: 0 for no effect and ±100 for the full control effect
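Luminescence readout: decreased luciferase signal marks inhibited growth of reporter-expressing P. falciparum in infected red cells (2% hematocrit, 0.05% parasitemia final), exposed to compound two generations (96 h, 37 C, 5% CO2).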
Starred values were filed as active, the others as inactive; i = inactive; ? = inconclusive; / = no result shown. Most compounds without a hit are left out; they make up all but 20% or so of the library. Unless noted, calls come from the whole dose curve; as a rule, active = well fitted inhibition curve with a large enough effect; inconclusive = small, poorly fitted or top-dose-only effect, or another doubt; inactive = no such curve, though single readings can be large or run the other way.

SMILES | HCMV antiviral | Shiga toxin inh | CHX counter | Pf growth 48h | Pf growth 96h
COc1cc(/C=N/NS(=O)(=O)c2ccc(C)c([N+](=O)[O-])c2)ccc1O | 4 | 122* | 36* | 0% | 25%
CCOC(=O)c1ccc(NC(=O)c2nc[nH]c2C(=O)N2CCN(C(=O)OC(C)(C)C)CC2)cc1 | ? | -1 | 1 | 13µM* | ?
O=C(Nc1ccccc1)N(Cc1cccs1)c1ccc(Cl)cc1 | -25 | / | / | / | /
Nc1c2c(nc3c1CCC3)CCCC2 | / | -5 | -4 | 4.8µM* | 3.8µM*
COc1ccc(C(=O)CSc2ccccc2C(=O)O)cc1 | 121 | 24 | 14 | 422% | 304%
N#C/C(=C\c1ccc(Cl)cc1)c1nc2ccccc2o1 | -37 | 3 | 10 | 6% | -4%
COC(C#CCCN(C)C)(c1ccccc1)c1ccccc1 | -30 | -7 | -3 | 1.7µM* | ?
COc1ccc2c(=O)c3c(=O)n(Cc4ccco4)c(-c4ccccc4)nc3oc2c1 | ? | -16 | 13 | 12µM* | /
c1ccc(Cc2nnc(-c3ccccc3)o2)cc1 | -96* | -37 | -6 | 84% | 19%
CCCN(CC(=O)Nc1ccccc1C)C(=O)c1sc2ccccc2c1Cl | 18 | / | / | ? | -23%
COc1ccc(OC)c(CN2C(=O)c3ccccc3C2c2nnnn2-c2c(C)cccc2C)c1 (configuration not stated) | -37 | / | / | / | /
CCCCC#Cc1ccc2c(c1)COc1c3ccccc3nn1-2 | 5 | 56* | 37* | 71% | 139%
CCOC(=O)c1cnc(-c2ccccc2)nc1N | 182 | 126* | 57* | 235% | -19%
COc1ccc2oc3cc(Cl)ccc3c(=O)c2c1 | 44 | / | / | / | /
COc1ccc(N2CSC3=C(C#N)C(c4cccs4)CC(=O)N3C2)cc1 (configuration not stated) | 42 | 46 | 18* | -27% | -1%
Cc1ccc(S(=O)(=O)NCc2ccccc2)cc1C(=O)NC(C)c1ccc(S(N)(=O)=O)cc1 (configuration not stated) | -9 | / | / | ? | -16%
O=C(c1cc(-c2ccc(Cl)cc2Cl)on1)N1CCN(C(=O)c2ccco2)CC1 | 72 | 62 | 6 | 68% | -11%
CCS(=O)(=O)N1CC(=O)N(c2cccc(C)c2C)C(C)(C(=O)NC2CCCCC2)C1 (configuration not stated) | 0 | / | / | / | /
Cc1ccc(NC(=O)c2ccc(OCC3CCCO3)cc2)c(C)c1 (configuration not stated) | 18 | 5 | 16 | 40% | 337%
CC(C)(C)c1cc(NC(=O)c2ccco2)no1 | 105 | 81* | 44* | 198% | -8%
COc1ccc2nc(NC(=O)CSc3ccccc3)sc2c1 | -9 | 138* | 57* | / | 5%
CCCCNC(=O)CSc1nc2cc3c(cc2c(=O)n1CCCCCC(=O)NCc1ccc(OC)cc1)OCO3 | -21 | / | / | / | /
Cc1nc2scc(-c3ccc(C(C)C)cc3)c2c(=O)n1N | -62* | -3 | 4 | -17% | -16%
Oc1ccccc1-c1nc(NCC2CCCO2)c2ccccc2n1 (configuration not stated) | 18 | -3 | -1 | ? | 10µM*
COc1ccc(OC)c(NC(=O)COC(=O)CCCN=C2NS(=O)(=O)c3ccccc32)c1 | 2 | / | / | / | /
SMILES | HCMV antiviral | Shiga toxin inh | CHX counter | Pf growth 48h | Pf growth 96h
CC1CCCC(C)N1/N=C/c1ccc(N(C)C)cc1 (configuration not stated) | 32 | 24 | 12 | 1% | 6%
CN=c1sc(C(=O)Nc2ccccc2)c(C)n1C | -7 | -6 | 2 | 34% | 4%
CN1C(=O)C(CC(=O)NC2CCCCC2)SC1=Nc1ccccc1 (configuration not stated) | 2 | 5 | 1 | 6% | 5%
Cc1ccc(C(=O)/C=C/c2cn(CC(O)CN3CCc4ccccc43)c3ccccc23)cc1 (configuration not stated) | -74* | / | / | / | /
COC(=O)COc1nsnc1N1CCOCC1 | -18 | -8 | -1 | 5% | /
Cc1cccc(N2CCN(S(=O)(=O)c3cc(Br)cc4c3N(C(=O)C3CC3)CC4)CC2C)c1 (configuration not stated) | 1 | / | / | / | /
CCOP(=S)(OCC)N1CCOCCOCCN(P(=S)(OCC)OCC)CCOCCOCC1 | 17 | -17 | -1 | 6.6µM* | ?
CCCc1cc(=O)[nH]c(SCC(=O)NCc2ccc3c(c2)OCO3)n1 | -14 | 7 | -4 | 4% | 12µM*
C=CCN(C(=O)Nc1ccccc1)C1CC(=O)N(c2ccc(OC)cc2)C1=O (configuration not stated) | 17 | -4 | 4 | 5% | 12µM*
CCOc1ccccc1NC(=O)CSc1nnc(-c2ccccn2)n1Cc1ccco1 | -24 | -6 | 6 | ? | 3.7µM*
COc1cc(OC)c(NC(=O)c2nn(C)c3c2COc2ccccc2-3)cc1Cl | -15 | / | / | / | /
COC(=O)C1=C(CS(=O)(=O)c2ccccc2)NC(=O)NC1c1ccccc1 (configuration not stated) | -22 | -1 | -3 | 5% | 2%
CCc1ccc(NC(=O)Cc2csc(COc3cccc(C)c3)n2)cc1 | 8 | / | / | / | /
COc1ccc(-c2[nH]ncc2CN(C)CCCN2CCOCC2)cc1F | -34 | 11 | 0 | -13% | ?
CCOC(=O)C1CCN(C(=O)/C=C/c2ccc(S(=O)(=O)N3CCOCC3)cc2)CC1 | -18 | / | / | / | /
Cc1ccc(CNC(=O)c2ccc(CN3CC(=O)N4CCCCC4C3=O)cc2)cc1 (configuration not stated) | 8 | / | / | / | /
O=C(NCCc1ccccc1)c1cnc2n(c1=O)CCS2 | 4 | 111* | 34* | 176% | 0%
O=C(NCC(=O)N1CCN(c2ncccn2)CC1)c1cccs1 | / | 46 | 33* | / | 88%
Cc1cc(O)ccc1N/C=C/c1onc(C)c1[N+](=O)[O-] | 125 | 64* | 39* | 459% | 207%
Cn1nccc1C(=O)Nc1ccc2c(c1)OCCO2 | 33 | 96* | 43* | 84% | ?
COc1ccc(Cc2nc3c4c(ncn3n2)Oc2ccc3ccccc3c2C4c2ccc(OC)c(OC)c2)cc1 (configuration not stated) | -15 | -5 | -3 | 1.7µM* | ?
CCc1ccccc1NC(=O)C1COc2ccccc2O1 (configuration not stated) | -21 | / | 7 | ? | 2.9µM*
COC(=O)[C@@]12CCCN1[C@H](c1ccc(-c3ccc(C(C)=O)cc3)c(OC)c1)[C@H]1C(=O)N(C)C(=O)[C@H]12 | 7 | / | / | 13µM* | ?
CC(C)(C)OC(=O)n1cc(CCO)c2ccccc21 | 23 | / | / | ? | ?
CC1=C2C3OC(=O)C(C)[C@@H]3CC[C@](C)(O)C2C2C3C4C5(C12)[C@H]1OC(=O)[C@@H](C)C1CC[C@]4(C)O[C@]5(C)[C@@H]3O (some centres not stated) | -16 | 4 | 8 | -4% | 8%
Cc1ccc2cccc(S(=O)(=O)N3CCCc4ccccc43)c2n1 | -65* | -9 | -2 | -24% | 0%
O=C(NCc1ccncc1)c1cc(S(=O)(=O)N2CCOCC2)c(Cl)cc1Cl | -33 | / | / | ? | -15%

Source: PubChem BioAssay (National Center for Advancing Translational Sciences (NCATS))
